# In the library only some 0.59% were active in any assay of this set; here they are far more common.
# B2AR arrestin: agonists driving beta-arrestin recruitment to human beta2-adrenergic receptor; P07550; beta-arrestin recruitment to beta2AR, cell-based reporter; Potency, µM (doses to about 46.1 µM), inactives show at the top dose activation, actives largely listed as activators; hit rate 0.02% among 330,000;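 note: potency is the fitted concentration of half-maximal effect; 0% = DMSO controls and full agonism = EC100 isoproterenol or metaproterenol; nearly all actives have a fitted effect of over 65% in size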
# Target sequence (P07550 whole entry, looked up): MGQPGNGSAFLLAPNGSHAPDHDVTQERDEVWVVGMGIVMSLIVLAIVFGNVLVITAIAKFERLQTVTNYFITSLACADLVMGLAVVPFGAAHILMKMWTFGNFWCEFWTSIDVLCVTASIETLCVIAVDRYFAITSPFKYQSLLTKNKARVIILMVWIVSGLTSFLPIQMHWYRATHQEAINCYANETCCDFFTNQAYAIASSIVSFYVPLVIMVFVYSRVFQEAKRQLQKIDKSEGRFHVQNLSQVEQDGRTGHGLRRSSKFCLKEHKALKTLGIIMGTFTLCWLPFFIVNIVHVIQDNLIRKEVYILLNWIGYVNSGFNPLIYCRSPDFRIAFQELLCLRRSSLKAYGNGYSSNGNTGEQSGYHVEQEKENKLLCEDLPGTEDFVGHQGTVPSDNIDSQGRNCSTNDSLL
# BCR signal inh: chronic active BCR signaling inhibition | ABC-DLBCL IkBa-CBG/CBR reporter, luminescence ratio, 4 h | hit rate 0.05% among 340,000 | Potency, µM (series often up to 46.1 µM), inactives show at the top dose activity change, negative = inhibition, usual class: inhibitors; active = well fitted inhibition curve with a large enough effect in the signal ratio, with a control signal flat, not every such curve was filed as active; inconclusive = small, poorly fitted or top-dose-only effect, or effect the other way, or a change in a side signal; the % refers to the signal ratio;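 note: potency is the fitted concentration of half-maximal effect; plate controls were basal doxycycline-induced cells for no effect and cells given 10 µM MG132 for full effect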
#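 TMD8 human ABC-DLBCL cells with doxycycline-inducible IκBα–green luciferase fusion and unfused red luciferase, in 0.5% FBS medium; compounds up to 46 uM, 4 h at 37C. Green/red luminescence ratio, filter-overlap corrected, fitted to concentration-response curves.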
# RXFP1 ag: agonists of human relaxin receptor RXFP1. hit rate 0.3% among 370,000. Q9HBX9. Potency, µM (top dose mostly 57.5 µM), inactives show at the highest dose activation, hits mostly activators. HEK293T-RXFP1 cAMP TR-FRET, 30 min; response scale: percent of porcine relaxin response, buffer zero; note: potency is the fitted concentration of half-maximal effect; nearly all actives have a fitted effect of over 60% in size
#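 cAMP rise read by TR-FRET after 30 min, 37C compound exposure (up to 58 uM) in RXFP1-transfected HEK293 cells with Ro 20174 present. EC50 from Hill-equation fits, with 29 nM porcine relaxin as 100% and buffer as basal.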
# RXFP1 antag: RXFP1 (human) relaxin receptor antagonism | AID 1259400 | hit rate 0.59% among 350,000 | activity change, negative = inhibition, % at 57.5 µM | Q9HBX9 | HEK293-RXFP1, relaxin-stimulated cAMP HTRF, 30 min; hits give low values;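 active = activity change of -60% or lower, but not beyond a set lower limit; inconclusive = change between -60% and -40%, or beyond the set limit; inactive = change above -40%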
# * marks the source's active call; other numbers are inactive results; ? = inconclusive; nt = not tested or not shown; ! = not active in a repeat; [ ] = remark or other dose. Unless noted, calls come from the whole dose curve; as a rule, active = well fitted activation curve with a large enough effect; inconclusive = small, poorly fitted or top-dose-only effect; inactive = flat fitted curve, though single readings scatter. Unless noted, % is set by controls: 0 for no effect and ±100 for the full control effect.
SMILES,B2AR arrestin,BCR signal inh,RXFP1 ag,RXFP1 antag
Cc1ccccc1OCCC(=O)OCC(=O)NCCNC(=O)COC(=O)CCOc1ccccc1C,0%,-11%,-1%,-73*
CNC(=S)N/N=C(\C)c1ccc(Cl)s1,18µM*,16µM*,1%,-4
Cc1cc(O)c(C(=O)/C=C/c2cccc([N+](=O)[O-])c2)c(=O)o1,0%,0%,0%,-33
CC(=O)Nc1ccc(NC(=O)CCc2nc3cccnc3n2Cc2cccs2)cc1,nt,nt,2%,-8
COc1ccccc1CNC(=O)CSc1ncc2c(n1)-c1ccccc1N(Cc1ccc(C)cc1)S2(=O)=O,nt,nt,14%,nt
N#Cc1nc(-c2ccccc2F)oc1NC1CCCCC1,3%,-15%,5%,-60*
Cc1cc(NCCCN2CCOCC2)n2ncc(-c3ccccc3)c2n1,-1%,-1%,1%,7
CN1CCN(CCn2c(=S)[nH]c3ccccc3c2=O)CC1,0%,4%,0%,-5
CC12CCC(=O)N1C(C(=O)Nc1nc3ccc(S(C)(=O)=O)cc3s1)CS2 (stereo not given),1%,-1%,4%,-3
CCOC(=O)CSc1nc2sc(C)c(C)c2c(=O)n1C,-1%,-4%,1%,-5
CCCCC(O)/C=C(C)/C=C/C=C/C(=O)N1CCCC1=O (stereo not given),nt,nt,nt,-10
Cc1[nH]c(=S)c(C#N)c(C)c1CC(=O)c1ccc(Br)cc1,0%,-1%,7%,-70*
CN1C(=O)C(C)(C)c2cc(S(=O)(=O)N3CCN(c4ccc(F)cc4)CC3)ccc21,0%,?,-4%,-60*
O=C(CCn1c(=S)[nH]c2ccccc2c1=O)NCCc1ccccc1,0%,3%,12%,-32
CN(C(=O)COC(=O)/C=C/c1cccs1)C1CCCCC1,-1%,3%,nt,-88*
CSc1ccc(C(=O)N2CCc3ccc(NC(=O)c4ccccn4)cc3C2)cc1,-2%,?,-1%,-69*
Cc1cc(C)c(/C=C/c2onc(C)c2S(=O)(=O)N2CCC(C(=O)N3CCN(c4ccccc4)CC3)CC2)c(C)c1,nt,nt,0%,-1
CCOc1cc(CNCc2ccccc2)ccc1OCc1ccc(Cl)cc1,0%,?,-3%,-96*
CCOc1ccc(NCc2nc3ccccc3n2CCOc2ccccc2)cc1,1%,?,0%,-4
CC(C)CCC(CCNCc1ccccn1)c1ccc(Cl)cc1 (stereo not given),0%,?,-1%,-69*
CCCCn1c(C)cc2c(c1=O)C1O[C@](CCCC)(Cc3cc(C#N)ccc31)O2,-1%[9.22 µM],25%[9.22 µM],-2%[11.5 µM],nt
CCOc1cc(-c2ccc(OC(=O)c3ccc(C)cc3)c(OC)c2)cc(=O)c2c(C)oc(C)c12,nt,nt,1%,-64*
OCCNc1ncnc2c1c(-c1ccccc1)c(-c1ccccc1)n2Cc1ccco1,0%,?,1%,1
C=CCn1c(-c2ccc(Cl)cc2)c[nH]c1=S,20µM*,?,4%,-12
CCc1cnc2c(c1SC(C(C)=O)C(=O)N(C)C)c(=O)n(C)c(=O)n2C (stereo not given),nt,0%,3%,-3
SMILES,B2AR arrestin,BCR signal inh,RXFP1 ag,RXFP1 antag
COc1ccc(CNc2ccc3cc(S(=O)(=O)N4CCCCC4)ccc3n2)cc1,nt,nt,-1%,-9
COc1ccccc1OCC(=O)N1CCC(c2nc3ccccc3o2)CC1,nt,nt,0%,-20
Cc1cc(C)c2c(=O)cc(CSc3n[nH]c(C)n3)[nH]c2c1,nt,nt,3%,-9
O=C(NCc1ccccc1)C(=O)Nc1c2c(nn1-c1ccc(F)cc1)CSC2,nt,1%,0%,-79*
CCOc1ccc2nc(NC(=O)c3ccccc3)sc2c1,nt,nt,0%,0
CN1CCN(CCCN2c3ccccc3Sc3ccc(C(F)(F)F)cc32)CC1,4%,?,3%,-65*!
OCc1ccnc2c(O)cccc12,?,6.3µM*,1%,-20
N#C/C(=C\c1c(Cl)cccc1Cl)c1nc2ccccc2o1,23µM*,-10%,1%,nt
O=C(Nc1cccc(C(F)(F)F)c1)c1ccc2nc(-c3ccco3)c(-c3ccco3)nc2c1,0%,?,-3%,-97*
COc1ccc(NC(=O)c2c(NCc3ccc(C)o3)sc3c2CCC(C)C3)cc1 (stereo not given),nt,1%,1%,-29
O=[N+]([O-])c1cc(/C=N\Nc2nc(-c3ccccc3)cs2)ccc1O,0%,?,3%,-65*
CS(=O)(=O)c1ccc(C(=O)OCC(=O)NCc2cccs2)cc1[N+](=O)[O-],0%,?,nt,-101*
CCN(C(=O)COC(=O)c1cc(-c2ccccc2)nc2ccc(Br)cc12)C1CCS(=O)(=O)C1 (stereo not given),0%,0%,25µM*,7
O=C(CS)Nc1ccc2ccccc2c1,0%,?,2%,-102*
C/C(=N/NC(=O)c1ccc(C)nc1)c1ccc2c(c1)CCCC2,0%,?,1%,-62*
CC(=O)Nc1cccc(-c2csc(Nc3ncccn3)n2)c1,0%,1%,0%,nt
CC1=C(C(=O)Nc2ccccc2)C(c2ccc(C(=O)O)cc2)n2nc(SCC(=O)c3ccc(C)cc3)nc2N1 (stereo not given),nt,?,2%,7
COc1ccc(NC(=O)CN(C)C(=O)c2cc(S(=O)(=O)N3CCCCCC3)ccc2OC)cc1,0%,1%,0%,-72*
CCc1nc2sc3c(c2c(=S)[nH]1)CC(C)(C)OC3,-1%,-6%,20%,-66*
COC(=O)c1ccc(-c2ccc(C(c3c(C)[nH][nH]c3=O)c3c(C)[nH][nH]c3=O)o2)cc1,0%,?,-1%,-87*
CCN(CC(=O)Nc1ccccc1C(F)(F)F)C(=O)c1oc2c(Cl)cccc2c1C,0%,0%,2%,-1
Cc1cccc(C(=O)N2CCNC(=O)C2CC(=O)Nc2ccc(F)cc2)c1 (stereo not given),nt,nt,0%,nt
COc1cc2c(cc1OC)C(COc1ccc3c(C)cc(=O)oc3c1)N(C(=O)Cc1ccc(F)cc1)CC2 (stereo not given),nt,nt,0%,-9
COC(CNC(=O)c1ccc(-n2c(=S)[nH]c3ccccc3c2=O)cc1)OC,0%,-1%,0%,-75*
Cc1cccc2nc(Cn3c(=O)n(-c4ccc(Cl)cc4)c(=O)c4c5c(sc43)CCC5)cc(=O)n12,nt,nt,6%,nt
SMILES,B2AR arrestin,BCR signal inh,RXFP1 ag,RXFP1 antag
O=C(CSc1ncccn1)NCc1ccc2c(c1)OCO2,0%,7%,2%,-7
Cc1ccc(NC(=O)NCC2CC2(Cl)Cl)cc1 (stereo not given),0%,?,-1%,2
Cc1ccc(C(=O)NCC(c2ccco2)S(=O)(=O)c2ccccc2)cc1C (stereo not given),nt,nt,0%,3
O=C1CSC(=S)N1N=Cc1cccc(OCc2ccccc2)c1,nt,nt,nt,-95*
CC(=O)c1cccc(N(C(=O)c2csnn2)C(C(=O)NC2CCCC2)c2ccccc2)c1 (stereo not given),0%,-5%,2%,-80*
CCC(Sc1nc2cc3c(cc2c(=O)n1CCCC(=O)NCc1ccc2c(c1)OCO2)OCO3)C(=O)NCCCOC (stereo not given),nt,-11%,2%,-106*
O=C(Nc1ccc(C(O)(C(F)(F)F)C(F)(F)F)cc1)c1ccc(Cl)c([N+](=O)[O-])c1,-1%,?,-2%,-89*
COc1ccc(S(=O)(=O)N2CCCCCC2)cc1C(=O)N(C)CC(=O)Nc1ccc(F)cc1,0%,?,-1%,2
